Reference: PubChem BioAssay AID651642 (Sanford-Burnham Center for Chemical Genomics, 2012)
Values without a mark were called inactive. Activity calls are given as the source filed them.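 Rule for the calls: active = average half-effect concentration of 10 µM or less in every one of the four cell panels; inactive = the rest.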

What follows are compounds tested on HL-1 (assay: cardiomyocyte survival under oxidative or metabolic stress – cell-based, panel, H9c2 and HL-1, H2O2, 2-deoxyglucose, ATP luminescence, SAR follow-up (AID 651642;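 note: plate controls were H2O2 plus DMSO for no effect and cells kept without H2O2 for full effect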)). Details: H9c2/HL-1 cardiomyocyte H2O2 oxidative damage, mean of runs; activity: with H2O2, at 0.154 µM; outcome: with H2O2.
For COc1ccc(NC(=O)CNC(=O)c2cc(-c3cc(OC)c(OC)c(OC)c3)nc3ccccc23)cc1, the activity was 3.9% (active). COc1ccc2c(c1OC)C(=O)N1c3ccccc3C(=O)N(Cc3ccccc3Cl)C21 (configuration not stated) showed an activity of 2.73%. With COc1cc(-c2cc(C(=O)Nc3cccc(-c4nn[nH]n4)c3)c3ccccc3n2)cc(OC)c1OC the activity was -2.86%. CCOC(=O)c1cccc(NC(=O)c2cc(-c3cc(OC)c(OC)c(OC)c3)nc3ccc(Br)cc23)c1 was tested, and the activity was 0.456%. COc1cc(-c2cc(C(=O)Nc3cccc(C(=O)N4CCOCC4)c3)c3ccccc3n2)cc(OC)c1OC was tested, and the activity was -0.415%. COc1cc(-c2cc(C(=O)Nc3cccc(C(N)=O)c3)c3ccccc3n2)cc(OC)c1OC was tested, and the activity was -0.415% (active). With COc1cc(-c2cc(C(=O)NCC(=O)Nc3cccc(C(C)=O)c3)c3ccccc3n2)cc(OC)c1OC the activity was -2.38% (active). With COc1cc(-c2cc(C(=O)NCC(=O)Nc3ccc(C(C)=O)cc3)c3cc(C)ccc3n2)cc(OC)c1OC the activity was 4.62% (active). Compound COc1cc(-c2cc(C(=O)Nc3cccc(C#N)c3)c3ccccc3n2)cc(OC)c1OC has an activity of 0.75%. CCOC(=O)c1ccccc1NC(=O)c1cc(-c2cc(OC)c(OC)c(OC)c2)nc2ccccc12 gave an activity of -1.41%. COc1cc(-c2cc(C(=O)NCC(=O)Nc3cccc(C(C)=O)c3)c3cc(Br)ccc3n2)cc(OC)c1OC was tested, and the activity was -0.566% (active). Work on COc1cc(-c2cc(C(=O)NCC(=O)Nc3ccc(C(C)=O)cc3)c3ccccc3n2)cc(OC)c1OC yielded an activity of 0.684%. COc1ccc2c(c1OC)C(=O)N1c3ccccc3C(=O)N(Cc3ccc(C)cc3)C21 (configuration not stated) showed an activity of 9.89%. With COc1cc(-c2cc(C(=O)NCC(=O)Nc3cccc(C(C)=O)c3)c3cc(F)ccc3n2)cc(OC)c1OC the activity was -0.68% (active). COc1ccc2c(c1OC)C(=O)N1c3ccccc3C(=O)N(Cc3ccccc3C)C21 (configuration not stated) showed an activity of -0.339%. With COc1ccc2c(c1OC)C(=O)N1c3ccccc3C(=O)N(Cc3ccccc3F)C21 (configuration not stated) the activity was 4.24%. COc1ccc2c(c1OC)C(=O)N1c3ccccc3C(=O)N(Cc3cccc(C)c3)C21 (configuration not stated) showed an activity of -2.16%. COc1ccc2c(c1OC)C(=O)N1c3ccccc3C(=O)N(Cc3cccc(Br)c3)C21 (configuration not stated) gave an activity of 0.759%. Compound COc1cc(-c2cc(C(=O)NCC(=O)O)c3ccccc3n2)cc(OC)c1OC has an activity of -0.263%. For COc1ccc2c(c1OC)C(=O)N1c3ccccc3C(=O)N(Cc3c(Cl)cccc3Cl)C21 (configuration not stated), the activity was 2.81%. CCOC(=O)c1cccc(NC(=O)CNC(=O)c2cc(-c3cc(OC)c(OC)c(OC)c3)nc3ccc(OC)cc23)c1 was tested, and the activity was -3.33% (active). CCOC(=O)c1cccc(NC(=O)c2cc(-c3cc(OC)c(OC)c(OC)c3)nc3ccc(C)cc23)c1 was tested, and the activity was 4.25%. With COc1ccc2c(c1OC)C(=O)N1c3ccccc3C(=O)N(Cc3ccccc3Br)C21 (configuration not stated) the activity was -0.68%. In the case of COc1cc(-c2cc(C(=O)Nc3cccc(C(C)=O)c3)c3cccc(Cl)c3n2)cc(OC)c1OC, the activity is reported as -3.22%. CCOC(=O)c1cccc(NC(=O)CNC(=O)c2cc(-c3cc(OC)c(OC)c(OC)c3)nc3ccc(F)cc23)c1 was tested, and the activity was 2.27% (active). In the case of COc1ccc2c(c1OC)C(=O)N1c3ccccc3C(=O)N(Cc3cccc(F)c3)C21 (configuration not stated), the activity is reported as 0.0397%. In the case of COc1cc(-c2cc(C(=O)Nc3cccc(C(C)=O)c3)c3cc(C)ccc3n2)cc(OC)c1OC, the activity is reported as 2.4% (active). CCOC(=O)c1cccc(NC(=O)c2cc(-c3cc(OC)c(OC)c(OC)c3)nc3ccc(OC)cc23)c1 was tested, and the activity was 8.27%. COc1cc(-c2cc(C(=O)Nc3cccc(C(=O)Nc4ccccc4)c3)c3ccccc3n2)cc(OC)c1OC showed an activity of -3.29%. In the case of COc1cc(-c2cc(C(=O)Nc3cccc(C(=O)NC4CC4)c3)c3ccccc3n2)cc(OC)c1OC, the activity is reported as -0.15% (active). Work on COc1cc(-c2cc(C(=O)NCC(=O)Nc3cccc(C(C)=O)c3)c3cc(C)ccc3n2)cc(OC)c1OC yielded an activity of 0.0397%. With COc1ccc2c(c1OC)C(=O)N1c3ccccc3C(=O)N(Cc3ccc(F)cc3)C21 (configuration not stated) the activity was -2.95%.
